Holding throughout (experiment): NCI-60 one-dose screen, 48 h (100 = growth as untreated, 0 = no growth, -100 = all killed)
Holding throughout (details): 10 µM unless noted

In assay [1] the test system is HOP-62 NSCLC.
The test system of assay [2] is NCI-H460 lung.
The subject of assay [3] is A549/ATCC NSCLC.
Assay [4] deals with 786-0 renal.
Assay [5] deals with DU-145 prostate.
Assay [6] has as its system MALME-3M melanoma.
Assay [7] deals with RXF 393 renal.
In assay [8] the test system is SF-295 CNS.
Assay [9] has as its system UACC-257 melanoma.
Assay [10] relates to M14 melanoma.
Assay [11] relates to SNB-19 CNS.
Assay [12] concerns SK-MEL-2 melanoma.
For assay [13], the system named is UO-31 renal.
Assay [14] deals with A498 renal.
Assay [15] deals with HL-60(TB) leukemia.
Assay [16] has as its system RPMI-8226 leukemia.
For assay [17], the system named is OVCAR-5 ovarian.
Assay [18] has as its system OVCAR-4 ovarian.
The test system of assay [19] is T-47D breast.
Assay [20] concerns HCC-2998 colon.

Results on 8 compounds are retold here after PubChem BioAssay (NCI).

About 83,000 compounds went through this panel and 20% of them were active in at least one assay; those are over-represented in the sample as a whole.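 Testing used 96-well plates and a 48-hour single-concentration exposure. Example: -40 means 40% of the starting cells died.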 A number with no mark means an inactive call. Active and inactive are the calls of the source. The calls were made as follows: active = growth percent below 10; inactive = the rest.

As to `C[As](=O)(O)c1ccc(C(=O)O)cc1`, the growth was 108% in assay [1]; 112% in assay [2]; 106% in assay [3]; 109% in assay [4]; 109% in assay [5]; 112% in assay [6]. Further, the growth was 95.9% in assay [7]; 99.8% in [8]; 102% in [9]; 104% in assay [10]; 106% in assay [11]; 99.9% in assay [12]. For the same compound, the growth was 93.2% in [13]; 96.3% in assay [14]; 102% in assay [15]; 101% in assay [16]; 115% in assay [17]; 113% in assay [18]. Further, the figures for the growth in assay [19] and in [20] were 110% and 116%, respectively.

On to `Cc1cc(N(CCCl)CCCl)ccc1C=Nc1ccc2ccccc2c1`, for which the growth in assay [1] was 42.7%; in [2], 26%; in assay [3], 69.8%; in [4] it was 75.5%; in assay [5] it was 71.5%; in assay [6], 84.9%. Further, the growth is 71.5% in assay [7]; 37.8% in assay [9]; 88% in assay [10]; 84.7% in assay [11]; 145% in assay [12]; 50.8% in assay [13]. In addition, the growth was -77.9% (active) in assay [14]; 46% in assay [15]; 78.8% in assay [16]; 24.4% in assay [17]; 83.5% in [18]; 5.25% (active) in [19]. For the same compound, the growth in assay [20] is 94.5%.

Take `O=C1NC(=O)C(O)(C2(O)C(=O)NC(=O)NC2=O)C(=O)N1`: the growth in assay [1] was 97.6%; in assay [2], 100%; in assay [4], 93.4%; in assay [5], 109%; in assay [6], 57.9%; in assay [8], 133%. Further, the growth in assay [10] is 105%; in assay [11] it was 96.1%; in assay [12], 77.5%; in [13], 86.1%; in assay [14] it was 89.1%; in assay [15] it was 85.9%. Besides, the growth is 75.6% in assay [16]; 88.1% in assay [17]; 108% in assay [18]; 101% in assay [19]; -55.7% (active) in assay [20].

Take `NC(=O)NC(=O)CI`: the growth in assay [1] was 109%; in [2], 106%; in assay [3], 98.6%; in [4], 88%; in assay [5], 101%; in assay [6] it was -43.6% (active). Also, the growth in [7] was 65%; in [8], 119%; in assay [9] it was 79.1%; in assay [10], 88.7%; in [11] it was 86.3%; in assay [12], 92.1%. Moreover, the growth in assay [14] was 97.9%; in assay [15], 98.3%; in assay [16] it was 91.3%; in [17], 114%; in assay [18], 94.4%; in assay [19], 8.8% (active). Moreover, in assay [20], the growth was 113%.

Consider `O=C(NCc1ccc([N+](=O)[O-])cc1)Nc1ccc(S(=O)(=O)F)cc1`, for which the growth in [1] was 70.5%; in assay [2] it was 95.8%; in [3], 75%; in assay [4], 80.1%; in assay [5] it was 102%; in [6], 78.7%. Moreover, the growth in assay [7] is 59.9%; in assay [9], 83%; in [10] it was 93.5%; in [11], 88.6%; in assay [12], 105%; in assay [13], 61.2%. Besides, the growth in [14] was 55.9%; in assay [15], 85.1%; in assay [16] it was 68.9%; in assay [17], 83.9%; in [18], 83.4%; in [19], 57%. For the same compound, the growth in [20] was 99.2%.

As to `Cc1cc(NC(=O)CCc2ccc(N3C(N)=NC(N)=NC3(C)C)cc2)ccc1S(=O)(=O)F`, the growth was 28.7% in assay [1]; 12.3% in assay [2]; 20.9% in assay [4]; 45.8% in [5]; 32.3% in assay [6]; 5.44% (active) in [8]. The growth in assay [10] was 48.2%; in [11] it was 45%; in assay [12], -21.1% (active); in assay [13], 101%; in assay [14], 59.8%; in assay [15] it was 13.3%. In addition, the growth in [16] is -24.6% (active); in assay [17], 17.9%; in [18], 62.1%; in assay [19], 75.1%.

As for `C[C@]12CCC(=O)CC1CC[C@@H]1C2CC[C@@]2(C)C1CC[C@@H]2OC(=O)CC[Se][Se]CCC(=O)O[C@H]1CCC2[C@@H]3CCC4CC(=O)CC[C@]4(C)C3CC[C@@]21C` (stereo partly drawn), the growth was 82.4% in assay [1]; 95.9% in [2]; 101% in assay [3]; 107% in assay [4]; 110% in assay [5]; 94.2% in assay [6]. In addition, the growth in assay [7] is 81.7%; in assay [8], 96.7%; in assay [9] it was 90.6%; in assay [11], 76.7%; in assay [12], 98.4%; in [13], 90.5%. The growth was 84.6% in [14]; 9.16% (active) in assay [15]; 93.6% in [16]; 102% in [17]; 83.2% in [18]; 86.5% in [19]. In addition, the growth in [20] was 108%.

For the compound `Cc1cc(NC(=O)/C=C/c2ccc([N+](=O)[O-])cc2)ccc1S(=O)(=O)F`, the growth was 103% in assay [1]; 103% in assay [2]; 98.8% in assay [3]; 89.1% in assay [4]; 103% in [5]; 103% in [6]. The growth in [7] was 119%; in assay [9], 97.4%; in assay [10], 112%; in assay [11], 109%; in assay [12], 107%; in [13], 71.8%. For the same compound, the growth is 98.7% in [14]; 98.5% in [15]; 87% in [16]; 113% in assay [17]; 103% in assay [18]; 87.6% in [19]. In addition, the growth in [20] is 102%.
